As a reminder, the AC50 is the midpoint of the concentration-response curve, whichever way the signal moves.

“And” between values parts separate entries of the source, which are not always exact repeats. Identical values can stand only once. More than one record can exist for a structure, and the calls need not agree. The source made the active and inactive calls. Rule for the calls: active = hit-call score of the fitted dose curve at least 0.9, where 1 is the maximum; inactive = score below 0.9.

Read-out in the experiment: sulfotransferase 2A1 (SULT2A1), SULT2A1 (gene 6822)
In words: LTEA_HepaRG_SULT2A1: Life Technologies and Expression Analysis (LTEA) Assay for sulfotransferase 2A1 (SULT2A1) using HepaRG (AID 2283531). Conditions: mRNA level, 48 h; actives raise or lower the signal. As for the experimental part: LTEA_HepaRG is a cell based, multiplexed-readout assay that uses HepaRG, a human liver cell line, with measurements taken at 48 hours after chemical dosing on a 96-well plate.LTEA_HepaRG_SULT2A1 is one of 102 assay component(s) measured in the LTEA HepaRG cell culture assay. It is a marker of NR mediated transport.Data from the assay component LTEA_HepaRG_SULT2A1 was analyzed into 1 endpoint. This assay endpoint, LTEA_HepaRG_SULT2A1, was analyzed with bidirectional fitting relative to DMSO as the negative control and baseline of activity. Using a type of inducible reporter, measures of mRNA induction for gain or loss-of-signal activity can be used to understand regulation of transcription factor activity. To generalize the intended target to other relatable targets, this assay endpoint is annotated to the transferase intended target family, where the subfamily is sulfotransferase.
A total of 1060 chemcials from the ToxCast library were tested in eight-point concentration-response experiments. Cell culture and cytotoxicity assays were conducted at Thermo Fisher Scientific's Custom Services facility (Madison, WI). A single lot of human HepaRG cells (Thermo Fisher Scientific, Frederick, MD) was used for the cell culture experiments. 96-well format collagen type I coated plates of human HepaRG cells were prepared using established methods. Briefly, cryopreserved HepaRG cells were thawed, plated at a density of approximately 100,000 cells/well in HepaRG Thaw, Plate, and General Purpose media (HPRG770, Thermo Fisher Scientific), and incubated for 48 hours. 0.5% DMSO was selected as vehicle control to balance the requisite need of DMSO in HepaRG cultures to maintain differentiation (for example, baseline metabolism, proportions of hepatocytes vs. cholangiocytes), while enabling further hepatic receptor pathway activation (for example, PXR and CAR) in response to chemical exposure. 48 hours after plating, the culture medium was replaced with HepaRG Serum-Free Incudtion Media. Cells were exposed to each test chemical in duplicate and maintained in CO2 incubators for another 48 hours. Chemical plates were thawed to room temperature and 200x concentrations of treatment groups were prepared. 8-point conentration-reponse curves were made with the highest exposure at 100 uM, followed by half-log dilutions, all in 0.5% DMSO. Each test plate contained variouse controls, induction positive controls (1mM phenobarbital), cytotoxicity positive controls ([…] aflatoxin B1), vehicle controls (0.5% DMSO), and total lysis controls (0.5% DMSO). Cell morphology images were taken using an Essen IncuCyte FLR automated microscope, with six 96-well plates imaged in about 24 minutes. Images were captured and exported and JPEG files. Spent culture media was transfered to black-well plates for the LDH assay, and remaining media was sorted at -80 C for later use. Cells were treated with RLT buffer and frozen until shipped for gene expression analysis. Total RNA was isolated from the cell suspension in 75 uL of Buffer RLT (Qiagen, Germantown, MD 20874) by Quintiles/Expression Analysis (Durham, NC) using a custom isolation procedure. Total RNA from each plate well was transferred to a preamplification plate. Fluidigm's 96.96 Dynamic ArrayTM (Fluidigm, Amsterdam, the Netherlands) technology was used for gene expression analyses by quantitative reverse transcription polymerase chain reaction (qRT-PCR, performed by Quintiles/Expression Analysis, Durham, NC)89. Standard TaqManTM Assays (Applied Biosystems/ThermoFisher Scientific, Foster City, CA) were used to assess the expression of 93 genes selected based on their selectivity and sensitivity to important hepatic receptors known to be modulated by environmental chemicals; importance in human hepatocyte functionality; and hepatotoxicity. […]
As for `CCCCOC(=O)[C@@H](C)Oc1ccc(Oc2ccc(C(F)(F)F)cn2)cc1`, the result was inactive.
In the case of `C#C[C@]1(O)CC[C@H]2[C@@H]3CCC4=CC(=O)CC[C@@H]4[C@H]3CC[C@@]21CC`, the call was inactive.
On the same count and under the same terms, with `CCCCC(CC)COC(=O)c1ccccc1C(=O)O` (stereo not given) the entry was “inactive”; with `CSC(=O)c1cccc2nnsc12`, “inactive”.
With `CCOC(=O)NCCOc1ccc(Oc2ccccc2)cc1`, the AC50 was 82.7 µM (active).
For `CC(C)CCCCCCc1ccc(O)cc1`, the result was inactive.
For `CC(=O)S[C@@H]1CC2=CC(=O)CC[C@]2(C)[C@H]2CC[C@@]3(C)[C@@H](CC[C@@]34CCC(=O)O4)[C@H]12`, the AC50 is 50 µM (active).
Turning to `COCCO`, the result was inactive.
As for `CC(C)(c1ccc(O)cc1)c1ccc(O)cc1`, the result was inactive and the AC50 was 291 µM (active).
As to `N[C@@H](Cc1cc(I)c(Oc2ccc(O)c(I)c2)c(I)c1)C(=O)O`, the AC50 is 27.1 µM (active).
For the molecule `CCOC(=O)C(C)Oc1ccc(Oc2nc3ccc(Cl)cc3o2)cc1` (stereo not given), the result was inactive.
Same read-out and setting: to `O=C(c1ccccc1)C1CCCCC1` belongs “inactive”; to `CC(C)(C)[C@@H](O)[C@@H](Cc1ccc(Cl)cc1)n1cncn1`, “inactive”.
For `CC(=O)[C@H]1CC[C@H]2[C@@H]3CCC4=CC(=O)CC[C@]4(C)[C@H]3CC[C@]12C`, the AC50 is 38.5 µM (active).
With `CCCCCOC(=O)COc1cc(N2C(=O)C3=C(CCCC3)C2=O)c(F)cc1Cl`, the call was inactive.
As to `CCCCC(CC)CN1C(=O)C2C3C=CC(C3)C2C1=O` (stereo not given), the AC50 was 86.1 µM (active).
For `CCOC(=O)C(C)Oc1ccc(Oc2cnc3cc(Cl)ccc3n2)cc1` (stereo not given), the AC50 was 2.34 µM (active).
Still for that read-out and setting: to `Cc1nn(C)c(Oc2ccccc2)c1C=NOCc1ccc(C(=O)OC(C)(C)C)cc1` belongs 42.4 µM (active).
For `c1ccc2[nH]c(-c3cscn3)nc2c1`, the molecule was classed as inactive.
For `S=C(S)NCCNC(=S)S.[Mn+2].[S-]C([S-])=NCCN=C([S-])[S-].[Zn+2]`, the AC50 was 1.2 µM (active) and 1.29 µM (active) and 1.56 µM (active).
Turning to `CCCOC(=O)c1ccc(C(=O)OCCC)nc1`, the molecule was called inactive.
In the case of `CCC(C)OC(=O)N1CCCCC1CCO` (stereo not given), the molecule was classed as inactive.
On the same count and under the same terms, with `CN(C)C(=O)Nc1ccc(Cl)c(Cl)c1` the entry was “inactive”.
For `O=C(Nc1ccc([N+](=O)[O-])cc1Cl)c1cc(Cl)ccc1O`, the AC50 is 5.12 µM (active).
On to `COC(=O)c1ccc(I)cc1S(=O)(=O)NC(=O)Nc1nc(C)nc(OC)n1`, for which the molecule was classed as inactive.
Same read-out and setting: to `CCNc1nc(N)nc(Cl)n1` belongs “inactive”.
For the molecule `S=C([S-])NCCNC(=S)[S-].[Mn+2]`, the AC50 was 3.76 µM (active).
As for `CCN(CC)C(=O)c1cccc(C)c1`, the call was inactive.
Turning to `OB(O)O`, the result was inactive.
Same read-out and setting: with `CC1(C)C(C=C(Cl)Cl)C1C(=O)OCc1cccc(Oc2ccccc2)c1` (stereo not given) the entry was “inactive”; with `CCCN(CCC)c1c([N+](=O)[O-])cc(C(F)(F)F)c(N)c1[N+](=O)[O-]`, “inactive”.
Same read-out and setting: to `CCCN(CCC)C(=O)SCC` belongs “inactive”.
Turning to `COc1c(Cl)ccc(Cl)c1C(=O)O`, the call was inactive.
Still for that read-out and setting: to `N#CSCSc1nc2ccccc2s1` belongs “inactive”; to `CCCCOC(=O)C(C)Oc1ccc(Oc2ccc(C(F)(F)F)cn2)cc1` (stereo not given), “inactive”.
For the molecule `Oc1ccc(C(c2ccc(O)cc2)C(Cl)(Cl)Cl)cc1`, the AC50 was 84.3 µM (active).
For `CCCOC(=O)NCCCN(C)C`, the molecule was classed as inactive.
As for `C=CCOC(Cn1ccnc1)c1ccc(Cl)cc1Cl` (stereo not given), the AC50 was 36.4 µM (active).
In the case of `O=C(O)C1(C(=O)Nc2ccc(Cl)cc2Cl)CC1`, the AC50 was 87.4 µM (active).
